Experimental findings from the supplement of paper PMC6992640 are described below.

The assay relates to WHIM2 (cells of a triple-negative basal-like breast cancer xenograft). Nature of the assay: cell viability of combination (% of vehicle); higher = less cytotoxic. The settings on record: 1 µM; 72 h; partner dose: 10 nM. On the procedure:
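PDX cells were treated for 72 h with each drug at 1 µM plus afatinib (10 nM; 1 µM for WHIM30). Luciferase viability is expressed as percent of vehicle.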
On to `Cc1cc(C(C#N)c2ccc(Cl)cc2)c(Cl)cc1NC(=O)c1cc(I)cc(I)c1[O-].[Na+]` (stereo not given) [Closantel Sodium] + CN(C)C/C=C/C(=O)Nc1cc2c(Nc3ccc(F)c(Cl)c3)ncnc2cc1O[C@H]1CCOC1 [Afatinib], for which the “cell viability of combination” value stood at 49.1. `CCCCCCCCCCCCCCCC[N+](C)(C)C.[Br-]` [Cetrimonium Bromide (CTAB)] + CN(C)C/C=C/C(=O)Nc1cc2c(Nc3ccc(F)c(Cl)c3)ncnc2cc1O[C@H]1CCOC1 [Afatinib]: the “cell viability of combination” value is 38.

Regarding `CCCCCCCCCCCC[N+](C)(C)CCOc1ccccc1.[Br-]` [Domiphen Bromide] + CN(C)C/C=C/C(=O)Nc1cc2c(Nc3ccc(F)c(Cl)c3)ncnc2cc1O[C@H]1CCOC1 [Afatinib], the “cell viability of combination” value came out at 41.6. The value for `CCCCCCCCCCCCCCCC[n+]1ccccc1.[Cl-]` [Cetylpyridinium Chloride] + CN(C)C/C=C/C(=O)Nc1cc2c(Nc3ccc(F)c(Cl)c3)ncnc2cc1O[C@H]1CCOC1 [Afatinib] was 32.2; that for `Cc1cc(C(C#N)c2ccc(Cl)cc2)c(Cl)cc1NC(=O)c1cc(I)cc(I)c1O` (stereo not given) [Closantel] + CN(C)C/C=C/C(=O)Nc1cc2c(Nc3ccc(F)c(Cl)c3)ncnc2cc1O[C@H]1CCOC1 [Afatinib] was 47.
